Screening data as filed in PubChem BioAssay.
PI5P4K alpha inh – inhibitors of human PI5P4K alpha; P48426; PI5P4Kalpha enzyme, ADP-Glo luminescence, 60 min; active compounds read low; max response, %; 330,000 compounds, 1.2% hits; active = max response of -50% or lower; inconclusive = between -30% and -50%; inactive = -30% or higher; also: value at the top dose of about 77 µM; % is scaled to controls: 0 for no effect and ±100 for the full control effect
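Compounds were pin-transferred onto PI5P4Kalpha and substrate in HEPES pH 7.4 buffer with EGTA, CHAPS and 5% DMSO. ATP (5 microM final) started the reaction, which ran 60 minutes at room temperature before ADP-Glo detection.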
JMJD2A Tudor inh – JMJD2A Tudor domain (human) inhibition. O75164. AlphaScreen JMJD2A-Tudor / H3K4me3 peptide binding. Potency, µM (top dose mostly 114 µM), inactives show at the top dose activity change, negative = inhibition, hits mostly inhibitors. 390,000 compounds, 4.4% hits. AID 504339; also: potency is read from the fitted curve at half-maximal effect; % is scaled to controls: 0 for no effect and ±100 for the full control effect; nearly all actives have a fitted effect of over 50% in size
Target sequence (O75164 whole entry, looked up, the tested form may be a part): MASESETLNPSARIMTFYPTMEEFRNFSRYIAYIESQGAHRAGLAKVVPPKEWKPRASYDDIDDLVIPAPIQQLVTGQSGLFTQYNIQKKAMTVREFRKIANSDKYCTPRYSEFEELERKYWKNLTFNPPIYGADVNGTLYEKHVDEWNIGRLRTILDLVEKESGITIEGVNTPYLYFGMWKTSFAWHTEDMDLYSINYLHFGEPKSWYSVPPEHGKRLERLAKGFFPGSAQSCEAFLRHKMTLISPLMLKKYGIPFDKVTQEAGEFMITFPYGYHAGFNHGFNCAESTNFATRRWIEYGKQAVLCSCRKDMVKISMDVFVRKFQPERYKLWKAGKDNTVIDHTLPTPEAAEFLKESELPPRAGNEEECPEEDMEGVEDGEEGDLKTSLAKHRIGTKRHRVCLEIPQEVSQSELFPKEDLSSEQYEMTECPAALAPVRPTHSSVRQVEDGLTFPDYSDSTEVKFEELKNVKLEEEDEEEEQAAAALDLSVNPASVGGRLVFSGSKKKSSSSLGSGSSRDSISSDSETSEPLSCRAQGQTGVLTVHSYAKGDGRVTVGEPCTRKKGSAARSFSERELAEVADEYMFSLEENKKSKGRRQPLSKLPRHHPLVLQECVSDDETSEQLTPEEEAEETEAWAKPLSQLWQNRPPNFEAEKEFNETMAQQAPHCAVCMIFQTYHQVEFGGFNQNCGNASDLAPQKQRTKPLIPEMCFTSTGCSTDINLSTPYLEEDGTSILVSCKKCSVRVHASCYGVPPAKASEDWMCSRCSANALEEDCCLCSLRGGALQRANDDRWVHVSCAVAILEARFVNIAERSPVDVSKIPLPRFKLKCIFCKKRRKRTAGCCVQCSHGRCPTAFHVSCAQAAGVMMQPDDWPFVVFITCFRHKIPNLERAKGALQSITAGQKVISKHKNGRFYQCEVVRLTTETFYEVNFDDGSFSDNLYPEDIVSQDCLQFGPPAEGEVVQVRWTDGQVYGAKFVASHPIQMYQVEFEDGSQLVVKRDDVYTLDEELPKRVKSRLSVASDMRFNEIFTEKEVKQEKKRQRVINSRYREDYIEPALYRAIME
HP1b chromo inh – inhibitors of HP1-beta chromodomain binding to methylated histone tails. 390,000 compounds, 0.56% hits. AID 540317. Potency, µM (top dose mostly 114 µM), for inactives: top-dose activity change, negative = inhibition, usual class: inhibitors. P83916. AlphaScreen HP1-beta / biotin-H3K9me3 peptide binding; also: potency is read from the fitted curve at half-maximal effect; nearly all actives have a fitted effect of over 70% in size
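Compound inhibition of the preformed complex between 50 nM HP1-beta and 50 nM biotinylated H3K9me3 peptide was read by AlphaScreen. Buffer was PBS pH 7.4 with 0.01% Tween-20. Incubations ran 30 min at room temperature, with 10 ug/mL donor/acceptor beads.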
L3MBTL1 block – inhibitors of human L3MBTL1. AlphaScreen L3MBTL1–H3K9me1 peptide binding. Potency, µM (series often up to 57.1 µM), without a hit: at the top dose activity, negative = inhibition, actives largely listed as inhibitors. 230,000 compounds, 0.66% hits; also: potency is read from the fitted curve at half-maximal effect; % is scaled to controls: 0 for no effect and ±100 for the full control effect; nearly all actives have a fitted effect of over 60% in size
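L3MBTL1 50 nM + b-AHA-H3(1-15)K9me1 75 nM, 30 min RT; compound added, 30 min RT; streptavidin donor/Ni-chelate acceptor beads 10 ug/mL each final, 30 min RT dark; AlphaScreen read.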
JMJD2E inh – inhibitors of human JMJD2E histone demethylase | JMJD2E catalytic domain, FDH-coupled NADH fluorescence (FDH is formaldehyde dehydrogenase) | Potency, µM (highest dose often 57.1 µM), for inactives: at the highest dose activity change, negative = inhibition, usual class: inhibitors | 230,000 compounds, 1.6% hits; active = well fitted inhibition curve with a large enough effect, not every such curve was filed as active; inconclusive = small, poorly fitted or top-dose-only effect, or another doubt; inactive = no such curve, though single readings can be large or run the other way;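 also: potency is read from the fitted curve at half-maximal effect; 0% = wells with enzyme and -100% = buffer wells without enzyme; nearly all actives have a fitted effect of over 50% in size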
BAZ2B block – inhibitors of human BAZ2B bromodomain; Potency, µM (highest dose often 114 µM), for inactives: top-dose activity change, negative = inhibition, most hits filed as inhibitors; Q9UIF8; 360,000 compounds, 4.4% hits; AlphaScreen BAZ2B-H3K14Ac peptide displacement; also: potency is read from the fitted curve at half-maximal effect; % is scaled to controls: 0 for no effect and ±100 for the full control effect; nearly all actives have a fitted effect of over 60% in size
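BAZ2B 50 nM plus b-H3(5-23)K14Ac 50 nM, PBS pH 7.4/0.01% Tween-20, 30 min RT; compound added (max 110 uM), 30 min RT; streptavidin donor/Ni-chelate acceptor beads 10 ug/mL final, 20 min dark; AlphaScreen read.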
Starred values were filed as active, the others as inactive; ? = inconclusive; / = no result given; [ ] = remark or other dose. This is a sample that favours compounds with a hit; in the whole collection about 5.7% have one here. Unless noted, calls follow the shape of the dose curve; as a rule, active = well fitted inhibition curve with a large enough effect; inconclusive = small, poorly fitted or top-dose-only effect; inactive = no such curve, though single readings can be large or run the other way.

SMILES | PI5P4K alpha inh | JMJD2A Tudor inh | HP1b chromo inh | L3MBTL1 block | JMJD2E inh | BAZ2B block
CCN(CC)c1ccc(C2Nc3cccc4cccc(c34)N2)cc1 | 0 | ? | ? | -9% | / | -28%
Cc1cc(C)c(OCCN2CCOCC2)c(Cl)c1 | 0 | 28µM* | ? | 6% | / | ?
O=C1CC(/C=C/c2ccccn2)=Nc2ccccc2N1 | 5 | 45µM* | -15% | / | ? | ?
C=CCOC(=O)N[C@H](c1cccc(C(F)(F)F)c1)C(C(C)=O)C(C)=O | / | / | / | / | -1% | /
CC(=O)c1ccc(NC(=O)CSc2cn(CC(=O)N(C(C)C)C(C)C)c3ccccc23)cc1 | / | -8% | 19% | / | / | ?
CCc1ccc(NC(=O)CCn2cnc3ccccc3c2=O)cc1 | / | 79µM* | -9%[57 µM] | / | / | -28%
N#CC1=C(N)Oc2n[nH]c(-c3cccs3)c2C1c1cccnc1 (stereo unspecified) | -50* | -9% | 40% | -4% | -26% | -11%
Oc1ccc2ccccc2c1-c1sc(Nc2ccccc2)n[n+]1-c1ccc(F)cc1 | 1 | ? | 21% | -8% | / | ?
O=C(N/N=C\c1ccc(Cl)s1)c1ccc(Cn2cccn2)o1 | -10 | 50µM* | -10% | 9% | -15% | 8%
Oc1c(C=Nc2ccccc2Cl)[nH]c2ccccc12 | -4 | ? | -22% | -1% | ? | -13%
COc1cc(/C=C2/SC(=Nc3ccc(O)cc3)NC2=O)cc(OC)c1O | -51* | -12% | 0% | ? | ? | 11%
O=C(O)Cc1ccc(NC(=O)c2ccc3c(c2)C(=O)N(Cc2ccco2)C3=O)cc1 | -22 | 35µM* | -29% | / | / | -12%
O=C(CCCSc1nc2ccccc2[nH]1)NC1CCCCC1 | -1 | -4% | 24% | / | 6% | -15%
NC(C(=O)O)c1nn[nH]n1 (stereo unspecified) | / | 10µM* | -15% | / | / | /
O=c1c2cc([N+](=O)[O-])cc([N+](=O)[O-])c2[nH]n1-c1ccccc1 | -98* | 35µM* | 35µM* | / | / | 40µM*
COc1cccc(NC(=O)C2CCC(CNS(=O)(=O)c3csc(C(N)=O)c3)CC2)c1 (stereo unspecified) | / | -9% | 25% | / | / | 3%
FC(F)(F)c1cccc(-n2c(Cn3nnc4ccccc43)n[nH]c2=S)c1 | -6 | -24% | 47% | 53% | -7% | -6%
Fc1ccc(N2CCN(C3=Nc4cccc5cccc3c45)CC2)cc1 | 2 | 25µM* | ? | ? | -6% | 35µM*
Cc1ccc(C(=O)N2CCN(c3cccc(Cl)c3)CC2)cc1-n1c(C)nc2cccnc21 | / | -7% | 46% | / | / | -21%
C=Cc1c(C)c2cc3[nH]c(cc4nc(cc5nc(cc1[nH]2)C(C)=C5CCC(=O)O)C(CCC(=O)O)=C4C)c(C)c3C=C | -51* | 20µM* | 193% | 42% | -12% | 40µM*
Cc1nc2ncccn2c1-c1csc(Nc2ccc(N(C)C)cc2)n1 | -22 | 28µM* | ? | ? | -13% | 32µM*
Cc1ccc(Nc2c(-c3c[nH]c4ccccc34)nc3cc(C)ccn23)cc1 | / | 25µM* | ? | / | / | ?
Cc1cc(C)cc(-n2c(SCC(N)=O)nc3c([nH]c4ccccc43)c2=O)c1 | / | -16% | 22%[57 µM] | / | / | -13%
Cc1cc2c(s1)c1cnn(Cc3ccc(Br)cc3)c(=O)c1n2C | / | -33% | / | / | / | /
Cc1ccc(S(=O)(=O)Nc2ccc(-n3cnnn3)cc2)c(C)c1 | -2 | 3% | 31% | 2% | / | 5%
SMILES | PI5P4K alpha inh | JMJD2A Tudor inh | HP1b chromo inh | L3MBTL1 block | JMJD2E inh | BAZ2B block
COc1ccc(NC(=O)c2c(NC(=O)COc3ccc(Cl)cc3)sc3c2CCCCC3)cc1 | / | -9% | 32% | / | / | -1%
COc1cccc(CN2C(=O)N(c3ccc(C)cc3)C(=O)C2CC(=O)Nc2cc(OC)cc(OC)c2)c1 (stereo unspecified) | / | -17% | 30% | / | / | -19%
CCOC(=O)C1CCCN(c2c(C(=O)c3ccccc3)cnc3ccc(F)cc23)C1 (stereo unspecified) | / | -32% | -3% | / | / | -23%
CCC(CC)C1=NN2C(=N)/C(=C/c3ccc(OC(=O)c4ccco4)cc3)C(=O)N=C2S1 | -18 | ? | 27% | / | / | -25%
O=C1C=C(c2ccc(O)cc2)C[C@@H](c2ccc3c(c2)OCO3)C1 | -7 | ? | 1% | -6% | / | 4%
CC(=O)N(C)c1ccc(NC(=S)NC(=O)/C=C/c2ccco2)cc1 | -28 | -6% | 12% | / | / | ?
Cc1cccc(NS(=O)(=O)c2ccc3oc(=O)c4ncn(C)c4c3c2)c1C | / | -12% | 25% | / | / | -7%
CCC(C)C(=O)Nc1nnc(CCc2ccccc2)s1 (stereo unspecified) | -24 | 71µM* | 4% | 37% | / | 33%
O=C(NNC(=O)c1cccc2ccccc12)c1ccccc1O | 3 | -9% | 33% | / | / | -7%
O=C(CSc1nnc2c3ccccc3c3ccccc3c2n1)Nc1ccccc1F | ? | -22% | -11% | -8% | 0% | 56µM*
CSC1=NC2(CCN(C(=O)NC3CCCCC3)CC2)N=C1c1ccc(C(C)(C)C)cc1 | / | -4% | 30% | / | / | 4%[57.1 µM]
CC1CCN(C(=O)Cn2c(=O)n(CCCCCC(=O)NCc3ccccc3Cl)c(=O)c3sccc32)CC1 | / | -18% | 34% | / | / | -2%
COc1ccccc1-n1ccnc1SCC(=O)NC1CCCC1 | -8 | -9% | 2% | / | 7% | -4%
Cc1[nH]c2ccccc2c1C(C#N)(C#N)C1C(=O)c2ccccc2C1=O | -12 | 13µM* | 11µM* | ? | ? | 7.9µM*
CCOC(=O)/C(C#N)=C\c1ccc(OC)c(OC)c1 | 2 | -20% | 18% | 5% | -9% | 3%
O=C(CCS(=O)(=O)c1ccc(Br)s1)Nc1cc(C(F)(F)F)cc(C(F)(F)F)c1 | / | 2% | 42% | / | / | 14%
